In PubChem BioAssay (Tox21):
Values joined by “and” are separate entries in the source; they are usually repeats but may differ in a detail not shown here. Identical values can stand only once. Inconclusive results are not listed. Where a call stands in place of a potency, no number is given. Active and inactive are the calls of the source. The call rests on the fitted dose curve; in most records, active means well fitted activation curve with a large enough effect in the repeat runs; inconclusive means weak or mixed curves; inactive means flat fitted curve, though single readings scatter.

assay: A CellTox Green Cytotoxicity Assay to monitor cytotoxicity in HepG2 cells - 8 hour (AID 1224890); details: CellTox Green fluorescence; series mostly up to 76.8 µM; further: nearly all actives have a fitted effect of over 45% in size
How it was run: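 HepG2, 600 cells/well premixed w/ CellTox Green; 5 h settle, 37 C/5% CO2; pintool cpd add (DMSO); 37 C, 40 h; fluorescence read at 0, 8, 16, 24, 32, 40 h.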
Potency means the concentration at half of the fitted maximal effect.

Which Potency does the source give for O=[N+]([O-])c1cc(Cl)ccc1Cl here?
Its Potency is “inactive”.

For SCc1ccco1, which Potency is on record?
The Potency was “inactive”.

With C[C@@H]1O[C@@H](O[C@H]2C[C@@H](O)[C@]3(CO)[C@H]4[C@H](O)C[C@]5(C)[C@@H](C6=CC(=O)OC6)CC[C@]5(O)[C@@H]4CC[C@]3(O)C2)[C@H](O)[C@H](O)[C@H]1O as the compound, how does the Potency read?
The Potency was “inactive”.

With c1ccc2c(c1)OCC(C1=NCCN1)O2 (configuration not stated) as the compound, how does the Potency read?
Its Potency is “inactive”.

With CC(C)CCCCCOC(=O)c1ccccc1C(=O)OCCCCCC(C)C as the compound, how does the Potency read?
Its Potency is “inactive”.

With Cc1c(Cl)c(=O)oc2cc(OP(=O)(OCCCl)OCCCl)ccc12 as the compound, how does the Potency read?
Its Potency is “inactive”.

For Clc1ccc(CSC(Cn2ccnc2)c2ccc(Cl)cc2Cl)cc1 (configuration not stated), which Potency is on record?
Its Potency is “inactive”.

For CC(C)(COCC1CO1)COCC1CO1 (configuration not stated), which Potency is on record?
The Potency was “inactive”.

Which Potency does the source give for COC12CC[C@@]3(C[C@@H]1C(C)(O)C(C)(C)C)[C@H]1Cc4ccc(O)c5c4[C@@]3(CCN1CC1CC1)[C@H]2O5 (some centres not stated) here?
The Potency was 43.4 µM (active).

Which Potency does the source give for CCCCCCCCCCCCCCCC[n+]1ccccc1 here?
The Potency was 49 µM (active) and 48.3 µM (active) and 16.9 µM (active).

For O=C1NCN(c2ccccc2)C12CCN(CC1COc3ccccc3O1)CC2 (configuration not stated), which Potency is on record?
The Potency was “inactive”.

With O=C(O)c1cc[c]([Hg][Cl])cc1 as the compound, how does the Potency read?
The Potency was 38.9 µM (active).

Which Potency does the source give for CCN here?
The Potency was “inactive”.

With CC(C)(C)C(O)/C(=C\c1ccc(Cl)cc1Cl)n1cncn1 (configuration not stated) as the compound, how does the Potency read?
Its Potency is “inactive”.

With CCCN(CCC)c1c([N+](=O)[O-])cc(S(N)(=O)=O)cc1[N+](=O)[O-] as the compound, how does the Potency read?
The Potency was 23.3 µM (active).

For O=c1oc2ccccc2c(O)c1Cc1c(O)c2ccccc2oc1=O, which Potency is on record?
The Potency was “inactive”.

For COc1cccc2c1C(=O)c1c(O)c3c(c(O)c1C2=O)C[C@@](O)(C(=O)CO)CC3OC1CC(N2CCOC(OC)C2)C(O)C(C)O1 (some centres not stated), which Potency is on record?
The Potency was 21.3 µM (active).
